These results are taken from PubChem BioAssay (NCI).

Some test systems named below: NCI-H23 lung; NCI-H226 lung; NCI-H322M lung; HOP-62 NSCLC; NCI-H460 lung; HOP-92 NSCLC; NCI-H522 lung; A549/ATCC NSCLC; 786-0 renal; COLO 205 colon.
Holding throughout (assay): NCI-60 one-dose screen, 48 h (100 = growth as untreated, 0 = no growth, -100 = all killed)
Holding throughout (conditions): 10 µM unless noted

SMILES strings stand for the structures. Compounds without any hit were thinned out: in the full panel of roughly 83,000, 20% have a hit.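 Assay: single dose, 48 h. Readout: percent growth (0 = no net growth; negative = cell death). Active: <10.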 A number with no mark means an inactive call. The source made the active and inactive calls.

`O=C1c2cccnc2C(=O)c2c1c(C(=O)OCCN1CCOCC1)c1ccccn21`: the growth was -38.4% (active) with NCI-H23 lung; -28.4% (active) in the assay on NCI-H226 lung; -55.4% (active) in the assay on NCI-H322M lung; -34% (active) in the assay with HOP-62 NSCLC; -31.2% (active) with NCI-H460 lung; 8.96% (active) in the assay with HOP-92 NSCLC. For the same compound, the growth in the assay with NCI-H522 lung is -30.2% (active); in the assay with A549/ATCC NSCLC, -48.7% (active); in the assay on 786-0 renal it was 2.64% (active); in the assay on COLO 205 colon, -53.5% (active).

For the compound `COc1c(C2CC(=O)Nc3c2cnn3Cc2ccco2)cc2c(c1OC)OCO2` (stereo not given), the growth in the assay on NCI-H23 lung is 29.9%; in the assay with NCI-H226 lung, 44.7%; in the assay on NCI-H322M lung it was 55.4%; in the assay with HOP-62 NSCLC, 12.2%; in the assay on NCI-H460 lung, 2.88% (active); with HOP-92 NSCLC it was 48.9%. Further, the growth in the assay on NCI-H522 lung is -2.1% (active); with A549/ATCC NSCLC, 27.6%; in the assay with 786-0 renal it was 35.4%; with COLO 205 colon it was -49.1% (active).

For the compound `COc1ccc(/C(=C/c2ccc3ccccc3c2)c2nn[nH]n2)cc1OC`, the growth is 31.5% in the assay with NCI-H23 lung; 81.1% with NCI-H226 lung; 40.1% in the assay with NCI-H322M lung; 27.8% with HOP-62 NSCLC; 14.1% in the assay on NCI-H460 lung; 5.89% (active) in the assay with HOP-92 NSCLC. Besides, the growth in the assay on NCI-H522 lung was -2.85% (active); in the assay with A549/ATCC NSCLC it was 25.4%; in the assay with 786-0 renal it was 40.4%; in the assay with COLO 205 colon it was -2.4% (active).

For the compound `O=C1OC2C(I)C3CC2C1C3c1ccccc1` (stereo not given), the growth with NCI-H23 lung is 94.8%; in the assay with NCI-H226 lung, 105%; in the assay with NCI-H322M lung, 139%; with HOP-62 NSCLC, 88.9%; in the assay on NCI-H460 lung it was 117%; with HOP-92 NSCLC, 93.7%. Besides, the growth was 110% with NCI-H522 lung, 110% with A549/ATCC NSCLC, 95.2% in the assay with 786-0 renal and 125% with COLO 205 colon.

For the compound `COc1cc(/C=N/N(C)C)ccc1O`, the growth is 105% in the assay with NCI-H23 lung; 91.5% with NCI-H226 lung; 99.1% in the assay on NCI-H322M lung; 91.4% in the assay with HOP-62 NSCLC; 105% in the assay on NCI-H460 lung; -18.7% (active) in the assay on HOP-92 NSCLC. Further, the growth in the assay on NCI-H522 lung is 87.7%; with A549/ATCC NSCLC, 84.1%; with 786-0 renal, 109%; with COLO 205 colon, 108%.

Take `CS(=O)(CCCCN=C=S)=NC(=O)c1c(F)c(F)c(F)c(F)c1F` (stereo not given): the growth is 96.7% in the assay with NCI-H23 lung; 99.6% in the assay with NCI-H226 lung; 108% in the assay on NCI-H322M lung; 111% in the assay with HOP-62 NSCLC; 88.4% in the assay on NCI-H460 lung; 107% in the assay with HOP-92 NSCLC. In addition, the growth was 57% in the assay with NCI-H522 lung, 80.3% with A549/ATCC NSCLC, 89% in the assay on 786-0 renal and 89.4% in the assay with COLO 205 colon.

For `COc1cc(OC)c(/C=C/C(=O)c2c(OC)cc(OC)cc2OC)c(OC)c1`, the growth is 6.77% (active) in the assay with NCI-H23 lung; 36.1% with NCI-H226 lung; 21.4% in the assay on NCI-H322M lung; 27% with HOP-62 NSCLC; 5.86% (active) in the assay on NCI-H460 lung; 130% in the assay on HOP-92 NSCLC. The growth with NCI-H522 lung is 2.82% (active); in the assay on A549/ATCC NSCLC, 25.1%; in the assay on 786-0 renal, 29%; with COLO 205 colon, -6.76% (active).

On to `CCC(C)[C@@H]1NC(=O)[C@@H]2CCCN2C(=O)[C@H](Cc2ccccc2)NC(=O)[C@@H]2CCCN2C(=O)[C@H](Cc2ccccc2)NC(=O)[C@@H]2CCCN2C(=O)[C@H](Cc2ccccc2)NC1=O` (stereo not given in full), for which the growth is 113% in the assay with NCI-H23 lung; 109% with NCI-H226 lung; 127% in the assay on NCI-H322M lung; 103% in the assay on HOP-62 NSCLC; 104% with NCI-H460 lung; 95.3% in the assay on HOP-92 NSCLC. Moreover, the growth in the assay on NCI-H522 lung was 96.3%; with A549/ATCC NSCLC it was 101%; in the assay on 786-0 renal, 109%; in the assay with COLO 205 colon, 108%.

As for `C=CC[N+]1(CCO)CCN=C1CCCCCCCCCCCCC` (stereo not given), the growth with NCI-H23 lung is -86.7% (active); with NCI-H226 lung, 3.45% (active); in the assay with NCI-H322M lung, 73.9%; in the assay with HOP-62 NSCLC it was -90.5% (active); in the assay with NCI-H460 lung it was -85.8% (active); with HOP-92 NSCLC it was -18.3% (active). In addition, the growth in the assay on NCI-H522 lung was -82.6% (active); in the assay on A549/ATCC NSCLC, 0.535% (active); with 786-0 renal it was -97.1% (active); in the assay with COLO 205 colon it was -91.4% (active).

Turning to `CN1CCN(Cc2ccc(NC(=O)c3cncc(C#Cc4c(N)ncc5ccc(C#N)cc45)c3)cc2C(F)(F)F)CC1`, the growth was 47% in the assay with NCI-H23 lung; 3.8% (active) in the assay on NCI-H226 lung; -29.2% (active) in the assay on NCI-H322M lung; 58.4% in the assay with HOP-62 NSCLC; -73.8% (active) with NCI-H460 lung; 13.9% in the assay on HOP-92 NSCLC. Moreover, the growth was -53.7% (active) in the assay with NCI-H522 lung, -65.6% (active) in the assay on A549/ATCC NSCLC, -59.6% (active) in the assay on 786-0 renal and 21.2% with COLO 205 colon.

With `O=S(=O)(Nc1ccc(F)c(Cl)c1)c1ccc(-c2cnc(C3CC3)o2)cc1`, the growth is 24.8% in the assay with NCI-H23 lung; 47.1% in the assay on NCI-H226 lung; 45.7% in the assay on NCI-H322M lung; 33.1% with HOP-62 NSCLC; 10.5% with NCI-H460 lung; 42% with HOP-92 NSCLC. Further, the growth in the assay on NCI-H522 lung was -11.5% (active); in the assay with A549/ATCC NSCLC, 21.4%; with 786-0 renal it was 43.2%; with COLO 205 colon it was -6.19% (active).

Turning to `Nc1cc(O)cc2cccnc12`, the growth in the assay on NCI-H23 lung is 53.1%; in the assay with NCI-H226 lung it was 94.4%; in the assay on NCI-H322M lung it was 104%; with HOP-62 NSCLC it was 86.6%; in the assay with NCI-H460 lung it was 67.6%; in the assay with HOP-92 NSCLC it was 103%. In addition, the growth with NCI-H522 lung was 50.6%; in the assay on A549/ATCC NSCLC, 86.3%; in the assay on 786-0 renal, 105%; in the assay on COLO 205 colon it was 113%.

For `COc1ccc(CN(c2ccc(C)cc2)C2OC(=O)c3ccccc32)cc1OC` (stereo not given), the growth in the assay with NCI-H23 lung was 106%; in the assay on NCI-H226 lung, 91.1%; in the assay on NCI-H322M lung, 99.6%; in the assay with HOP-62 NSCLC, 106%; in the assay with NCI-H460 lung, 101%; in the assay on HOP-92 NSCLC it was 91.3%. For the same compound, the growth in the assay on NCI-H522 lung was 97.2%; with A549/ATCC NSCLC, 88.3%; with 786-0 renal it was 98.5%; with COLO 205 colon it was 138%.

Take `c1ccc(CSc2ncnc3nc[nH]c23)nc1`: the growth in the assay with NCI-H23 lung was 99.1%; with NCI-H226 lung, 91.4%; with NCI-H322M lung it was 103%; with HOP-62 NSCLC, 92.2%; with NCI-H460 lung, 104%; in the assay on HOP-92 NSCLC it was 135%. Further, the growth in the assay on NCI-H522 lung is 82.7%; in the assay with A549/ATCC NSCLC, 106%; in the assay on 786-0 renal it was 92.4%; in the assay with COLO 205 colon it was 121%.
